Here are results for 56 compounds from ChEMBL document CHEMBL3988442, “University of Dundee, Small-Polar-MMV Screening Library” (2021).

The whole screen tested about 69,000 compounds, of which about 420 (0.61%) showed an effect of 50% or more. This excerpt belongs to a sample that is enriched for strong results.

The target in this experiment is T1, Histidine--tRNA ligase (Leishmania infantum) (UniProt A4I591).
T1 sequence (whole entry): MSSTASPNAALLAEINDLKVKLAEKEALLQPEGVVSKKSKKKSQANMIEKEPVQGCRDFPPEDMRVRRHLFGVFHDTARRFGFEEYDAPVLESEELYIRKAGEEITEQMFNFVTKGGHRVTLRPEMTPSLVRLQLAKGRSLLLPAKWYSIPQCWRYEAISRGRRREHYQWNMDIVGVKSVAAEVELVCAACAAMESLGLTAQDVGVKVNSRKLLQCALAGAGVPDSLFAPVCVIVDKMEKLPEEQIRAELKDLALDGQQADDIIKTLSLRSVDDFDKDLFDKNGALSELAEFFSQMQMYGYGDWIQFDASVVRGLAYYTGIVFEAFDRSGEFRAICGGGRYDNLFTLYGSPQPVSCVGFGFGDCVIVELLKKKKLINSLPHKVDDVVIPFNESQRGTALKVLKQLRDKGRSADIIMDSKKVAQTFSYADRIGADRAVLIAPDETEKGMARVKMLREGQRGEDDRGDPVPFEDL
The experiment in a line: Leishmania infantum Histidine tRNA synthetase (LdHisRS). On the set-up: scale not given: in the data most compounds retested in dose-response had high values. Particulars: 30 µM. The format is functional.
Consider `CC(C)n1nc2c(cc1=O)CN(c1ncnc3ccccc13)CC2`, for which the Percent Effect was 18.9%. Take `COCCOc1ncccc1NCc1nc2ccccc2n1C`: the Percent Effect amounted to 15.7%.

As to `CC(C)(CN)NS(=O)(=O)c1cccc(F)c1F`, the Percent Effect amounted to 11.8%. The figure for `CC(C)c1cc(N2CCC(N)CC2)n2nccc2n1` is 22.9%. Turning to `Cc1nccn1-c1ccc(NS(=O)(=O)c2cnn(C(C)C)c2)cn1`, the Percent Effect was 50.6%. The figure for `Cc1ncsc1CNc1cccc(OCCN2CCCC2)c1` is 25.2%. On to `Cn1ccnc1Sc1ccc(N)cn1`, for which the Percent Effect came to 91%. The figure for `NC[C@H]1CC[C@H](C(NC(=O)C2CC2)c2ccccn2)CC1` (stereo partly specified) is 18.8%; for `Cc1oncc1C(=O)N1CC[C@H]2[C@H](CO[C@@H]2CNS(C)(=O)=O)C1` it is 28.6%.

Take `Cc1nc2c(c(=O)[nH]1)CN(C(=O)CC[C@@H]1CCCN3CCCC[C@H]13)C2`: the Percent Effect is 3.54%. Take `Cn1cc(NC(=O)c2ccccn2)cc(Cl)c1=O`: the Percent Effect turned out to be 10.3%.

Regarding `CCc1cc(N2CCS(=O)(=O)CC2)n2nc(C)c(C)c2n1`, the Percent Effect is 13.3%. The figure for `Cn1cc(NC(=O)NCc2ccsc2)ccc1=O` is 126%; for `CN1CCN(C(=O)[C@@H]2CC[C@@H]3[C@@H](CCN3c3ncccn3)O2)CC1` it is 14%. The figure for `O=C(O)[C@@]12CN(c3cnccn3)C[C@@H]1CN(C1CCCC1)C2` is 21%. Regarding `CNc1cc(-c2cccc(CN)c2)c2cc[nH]c2n1`, the Percent Effect came to 68.7%. The figure for `CCN(CC1CCOCC1)C(=O)Cn1cccc(C(F)(F)F)c1=O` is 13.2%; for `O=C(C1CCC1)N1C[C@@H]2CN(Cc3ccncc3)C(=O)[C@@H]2C1` it is 15.8%. Regarding `CCN1CC[C@@]2(C(=O)N3CCCC3)CCN(S(C)(=O)=O)CC[C@@H]12`, the Percent Effect was found to be 21.4%. With `NC(=O)c1ccc(N2CCCCC2)c(NC(=O)c2ccc(Br)cc2)c1`, the Percent Effect is 20.4%. The figure for `Cc1cccc(N2Cc3nc(=O)n(Cc4cccc(F)c4)n3C2=O)c1` is 14.1%; for `O=C(c1cc(-c2ccco2)cs1)N1CCOCC1` it is 25%; for `CC(C)CO[C@H]1CN(S(=O)(=O)c2cn(C)cn2)[C@@H]2CCCO[C@H]12` it is 1.01%. `CCn1nnc2c1C(COCC(=O)N(C)C)CN(Cc1ccco1)C2` (stereo unspecified): the Percent Effect was determined as 50.9%. The figure for `CCn1nc2c(cc1=O)CN(c1nc3ccccc3s1)CC2` is 72.7%. The figure for `CC(C)OCCN1CCc2cncnc2C1` is 37.1%; for `CN(C)C(=O)N1C[C@@H]2CC[C@H](C1)N(C(=O)c1c(Cl)cccc1Cl)C2` it is 8.06%.

As to `Cc1nc(CN2CC[C@H]3[C@H]2CCN3c2nncs2)cs1`, the Percent Effect amounted to 17.5%.

Regarding `COCCN1C[C@@H]2CN(Cc3ccc(C)s3)CCC[C@]2(C(=O)O)C1`, the Percent Effect was -8.18%. The figure for `CC1CCN(C(=O)[C@H]2C[C@@H]3CCN(CC4CCOCC4)C[C@@H]3O2)CC1` is 12%.

As to `Cc1cccc(CN2C(=O)CC[C@@H]3[C@H]2CCN3Cc2cccnc2)n1`, the Percent Effect was 29.4%. In the case of `Cc1nnsc1C(=O)N1CC[C@H](c2ccccc2)[C@@H]2[C@H]1CCCCN2C`, the Percent Effect was determined as 7.29%. With `O=C(c1ccccc1)N1C[C@@H]2CCCO[C@@H]2[C@H](N2CCOCC2)C1`, the Percent Effect worked out at 17.5%.

`CC(=O)Nc1ccc2nc(-c3nccn3CCCN(C)C)ccc2c1`: the Percent Effect amounted to 12.8%. The figure for `Cc1noc([C@@H]2C[C@@H]3CCN(c4nnc(C)s4)C[C@H]3O2)n1` is 13.5%; for `c1cncc(N2CCCC3(CCN(CCN4CCCC4)CC3)C2)c1` it is 15.3%. The figure for `CN(C)c1nc2c(c(N3CCc4ccccc4C3)n1)CCNC2` is 58.6%. Regarding `CN(Cc1ccco1)C(=O)Nc1ccc(=O)n(C)c1`, the Percent Effect turned out to be 102%. The figure for `O=C([C@@H]1C[C@@H]2CCN(Cc3ccoc3)C[C@H]2O1)N1CCCC1` is 2.73%; for `CS(=O)(=O)N1C[C@@H]2CC[C@H](C1)N(Cc1cscn1)C2=O` it is 15.2%; for `Cc1cnccc1CNCc1ccc(OC23CCCN(CC2)C3)cc1` (stereo unspecified) it is 36.5%. The figure for `Cn1cc(NS(=O)(=O)c2ccc(C(F)(F)F)cc2)ccc1=O` is 38.2%; for `Cc1ncc(CN(C)C2CCCN(c3cccnn3)C2)s1` (stereo unspecified) it is 6.74%; for `COc1cccc(CNc2nc(C)cc(C)n2)c1OC` it is 21.9%.

Turning to `CN(C)CCNC(=O)C1Cc2nc(-c3ccccc3)sc2N1CC1CC1` (stereo unspecified), the Percent Effect was determined as 20.8%.

Take `Cc1ccc(OCC(=O)N2C[C@@H]3CN(C)CCO[C@@H]3C2)cc1`: the Percent Effect turned out to be 5.17%. The figure for `O=C(C1CCOCC1)N1C[C@H]2C[C@H](OCc3ccccc3)C[C@H]2C1` is 12.9%. For the compound `Cc1nc(N)cc(N2CCCC(COc3cccc(F)c3)C2)n1` (stereo unspecified), the Percent Effect was determined as 24.1%. With `O=C(Cc1cnc(-c2c(Cl)cccc2Cl)s1)N1CCOCC1`, the Percent Effect came to 64.8%. The figure for `COCC(=O)N1CC[C@@H]2CN(Cc3cccc(Cl)c3)S(=O)(=O)[C@@H]2CC1` is 3.77%.

In the case of `Cc1cccc(COC[C@@H]2CC[C@H]3[C@H](CCN3Cc3ccco3)O2)n1`, the Percent Effect was determined as 13.3%.

Turning to `O=C(CS(=O)(=O)Cc1csc(-c2ccc(F)cc2)n1)NCC1CC1`, the Percent Effect came out at 48.2%.

In the case of `Cn1cc(NC(=O)C2CC(c3ccccc3)C2)ccc1=O` (stereo unspecified), the Percent Effect amounted to 71.3%. For `Cn1cc(Br)cc(NC(=O)CC2CCC2)c1=O`, the Percent Effect came to 103%. The figure for `CN1CCN(Cc2nnc(C3CCN(C4CCCCC4)CC3)n2C)CC1` is 13.2%; for `Cc1nc(-c2ccoc2)n(CC(=O)N(C)CC(C)C)c1C` it is 15.8%.
